Assay in all cases: NCI-60 one-dose screen, 48 h (100 = growth as untreated, 0 = no growth, -100 = all killed)
Assay [1] deals with T-47D breast. The following applies: 10 µM.
In assay [2] the test system is BT-549 breast. The following applies: 10 µM unless noted.
Assay [3] has as its system MDA-MB-435 melanoma. The conditions noted are these: 10 µM unless noted.
For assay [4], the system named is SW-620 colon. The following applies: 10 µM unless noted.
The subject of assay [5] is MCF7 breast. The conditions noted are these: 10 µM unless noted.
The test system of assay [6] is HCT-116 colon. The conditions noted are these: 10 µM unless noted.
The test system of assay [7] is HCC-2998 colon. The following applies: 10 µM unless noted.
The subject of assay [8] is KM12 colon. The conditions noted are these: 10 µM unless noted.

About 83,000 compounds went through this panel and 20% of them were active in at least one assay; those are over-represented in the sample as a whole.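 Interpretation: 100, growth as untreated; towards 0, rising growth inhibition; 0, no net growth; 0 to -100, cell death. Compounds scoring below 10 were considered active.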 A number with no mark means an inactive call. Calls of active or inactive are those of the source.

For `Fc1ccccc1Nc1ccc2nnc(-c3ccncc3)n2n1`, the growth in assay [1] was 85.3%; in assay [2], 101%; in assay [3], 106%; in assay [4], 106%; in assay [5], 94.7%; in assay [6], 99.5%. The growth in assay [7] was 107%; in assay [8] it was 112%.
Consider `CN([N-]C(=O)CC(=O)[N-]N(C)C(=S)c1ccccc1)C(=S)c1ccccc1.[Cu+2]`, for which the growth is -52.7% (active) in assay [1]; -73% (active) in assay [2]; -83.9% (active) in assay [3]; -67.4% (active) in assay [4]; -48.3% (active) in assay [5]; -12.4% (active) in assay [6]. The growth in assay [7] is -94.2% (active); in assay [8] it was -74.8% (active).
As for `O=C1CC2c3cc(-c4cc5ccccc5o4)ccc3CCN2C(=O)N1c1ccccc1` (centres undefined), the growth is 57.4% in assay [1]; 92.2% in assay [2]; 89.3% in assay [3]; 111% in assay [4]; 88.6% in assay [5]; 75.3% in assay [6]. For the same compound, the growth in assay [7] is 110%; in assay [8], 101%.
In the case of `CC1SC(c2ccc(Cl)cc2)N(CCc2cccs2)C1=O` (centres undefined), the growth is 9.51% (active) in assay [1]; -39.3% (active) in assay [2]; -37.4% (active) in assay [3]; 12.4% in assay [4]; 2.74% (active) in assay [5]; -5.82% (active) in assay [6]. Further, the growth is -1.78% (active) in assay [7] and -12% (active) in assay [8].
Take `CCCCC(=O)N/N=C/c1cc(I)cc(I)c1O`: the growth in assay [1] is 52.1%; in assay [2], 55.2%; in assay [3], 56.7%; in assay [4] it was 54.6%; in assay [5], 41.5%; in assay [6], 15.1%. Further, the growth in assay [7] was 66.5%; in assay [8] it was 53.2%.
On to `COc1ccc(-c2c(-c3cc4c(c(OC)c3OC)OCO4)noc2N)cc1`, for which the growth in assay [1] was 47.5%; in assay [2], 60.1%; in assay [3], -32.1% (active); in assay [4] it was 17.9%; in assay [5], 19.7%; in assay [6], 22.2%. The growth in assay [7] was 20.6%; in assay [8], 18.9%.
`COc1cccc(C2C3=C(COC3=O)N(CCO)c3cc4c(cc32)CCC4)c1` (centres undefined): the growth in assay [1] is 77.7%; in assay [2] it was 1.24% (active); in assay [3] it was -32.7% (active); in assay [4] it was 18.8%; in assay [5] it was 9.39% (active); in assay [6] it was -9.32% (active). Besides, the growth in assay [7] was -20.6% (active); in assay [8] it was -42.8% (active).
As for `N#Cc1ccc(C(F)(F)F)nc1N1CCC(C(=O)Nc2ccc(Cl)cc2)CC1`, the growth in assay [1] is 64.7%; in assay [2] it was 70.8%; in assay [3], 67.5%; in assay [4] it was 75.4%; in assay [5] it was 60%; in assay [6], 41.3%. For the same compound, the growth in assay [7] was 68.7%; in assay [8] it was 91%.
For `CCN(c1ccc(C(=O)N2CCN(c3ccccc3)CC2)cc1)S(C)(=O)=O`, the growth in assay [1] was 93.2%; in assay [2], 108%; in assay [3], 106%; in assay [4], 108%; in assay [5], 95.9%; in assay [6], 101%. The results for the growth in assay [7] and in assay [8] were 102% and 101%, respectively.
For the compound `CCOC(=O)C(CC(c1ccccc1)N1CCCCC1)[N+](=O)[O-]` (centres undefined), the growth in assay [1] is 59.1%; in assay [2], 94.8%; in assay [3], 93.7%; in assay [4] it was 84.9%; in assay [5], 63.3%; in assay [6], 54.8%. The figures for the growth in assay [7] and in assay [8] were 108% and 37.8%, respectively.
Regarding `CN1CCN(C(=O)OCCOCCOC(=O)N2CCN(C)CC2)CC1`, the growth in assay [1] is 109%; in assay [2], 98.7%; in assay [3], 98.9%; in assay [4], 117%; in assay [5], 102%; in assay [6], 94.8%. Moreover, the growth in assay [7] was 98.4%; in assay [8], 104%.
On to `CN1CCn2c(c(Sc3ccc(C(=O)NO)cc3)c3ccccc32)C1=O`, for which the growth in assay [1] is 14.6%; in assay [2] it was 2.47% (active); in assay [3] it was -74.6% (active); in assay [4], -14.4% (active); in assay [5], 27.1%; in assay [6], -39.3% (active). In addition, the growth is -37.8% (active) in assay [7] and -51.4% (active) in assay [8].
Take `COC(=O)c1c2c(c(C)[n+]([O-])c1C)C(=O)C=C(NCc1ccc(F)c(Cl)c1)C2=O`: the growth is -41.9% (active) in assay [1]; -96.9% (active) in assay [2]; -96.9% (active) in assay [3]; -29.6% (active) in assay [4]; -61.9% (active) in assay [5]; -48.6% (active) in assay [6]. For the same compound, the growth in assay [7] is -59.3% (active); in assay [8] it was -16.5% (active).

For the origin of these results see PubChem BioAssay (NCI).
